TWEAK Fn14 block – TWEAK-Fn14 signaling inhibition | 360,000 compounds, 2% hits | TWEAK-stimulated Fn14 reporter cells, luciferase luminescence, 8 h | inhibition, % at 10 µM; in the data active = inhibition above about 50%
C8 TRAIL sens – sensitizes caspase-8 expressing cells to TRAIL. NB7+C8 cells + TRAIL, ATPlite viability luminescence. inhibition (viability loss, TRAIL sensitization), % at 10 µM. 360,000 compounds, 1% hits;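 active = compounds causing at least 50% loss of cell viability in the single-dose screen, relative to plate controls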
aSyn 5UTR inh – 5' untranslated region of α-synuclein, MLPCN primary screen | alpha-synuclein 5'UTR reporter, inhibitor activity | inhibition, % (tested at 7.5 µM) | 300,000 compounds, 0.82% hits | AID 1813; in the data active = inhibition above about 60%;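 note: H4 neuroglioblastoma cells stably carrying SNCA 5'UTR luciferase fusion; 0% = DMSO wells and 100% = positive control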
HIF-2a block – HIF-2a inhibition | 786-0 RCC cells HIF-2a reporter, luciferase luminescence, overnight | inhibition, % at 18.8 µM | 360,000 compounds, 0.72% hits;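 active = inhibition of the luminescence signal of 40% or more relative to plate controls, in a single-dose primary screen at 18.75 µM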
HSP90 refold inh – HSP90 refolding inhibition in rabbit reticulocyte lysate; luciferase refolding luminescence, 3 h; inhibition, % at 5.6 µM; 290,000 compounds, 0.91% hits;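 active = inhibition above the screen-wide mean plus 3 SD, computed separately per campaign, cut at about 16% in these data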;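 note: 0% = DMSO wells and 100% = 60 µM geldanamycin wells; inhibitors lower the luminescence because luciferase stays unfolded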
TROY signal inh – inhibitors of TROY-dependent NF-kB signaling; Q293 LMP1-TROYcd NF-kB luciferase reporter, 4 h; 360,000 compounds, 0.98% hits; inhibition, % at 10 µM;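 active = compounds whose plate-normalised and pattern-corrected inhibition of the luciferase reporter signal at the single screening dose is 50% or more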
The depositor's hits bear a star; · = not tested or not shown. Only some compounds are listed: those with a hit (about 3.9% of all), similar ones and a draw of the others.

SMILES	TWEAK Fn14 block	C8 TRAIL sens	aSyn 5UTR inh	HIF-2a block	HSP90 refold inh	TROY signal inh
C=CCn1c(SCc2ccc(C(=O)Nc3nccs3)cc2)nnc1-c1ccc(C)c(Cl)c1	92*	23	-14	-46	-1	44
O=C(O)c1ccc(-n2cccc2/C=C2/NC(=O)N(c3ccccc3)C2=O)cc1	-18	6	0	10	7	68*
CC1(C)CC(=O)C(C2C3=C(CC(C)(C)CC3=O)Oc3c(Br)cc(Br)cc32)=C(O)C1 (stereo not drawn)	62*	2	-5	-4	-4	46
c1cc(CNc2ccc3c(c2)OCCO3)ccn1	81*	10	-7	28	4	62*
O=C(/C=C/c1ccc([N+](=O)[O-])cc1)c1cccs1	7	25	-51	-65	0	-8
Cc1cc2nc(C(C)(C)C)c(Cc3ccccc3C(F)(F)F)n2c(C)c1Br	3	15	·	21	·	5
CCNC(=S)N1CCN(c2nc(-c3ccc(F)cc3)cs2)CC1	-2	0	-38	-77	2	7
Cc1ccc2nc(NC(=O)[C@H](C)N3C(=O)C4CC=CCC4C3=O)sc2c1 (stereo partly drawn)	2	1	63*	-64	0	-14
O=C(c1ccc(C(F)(F)F)cc1)N1CCC(=O)N(C(CO)Cc2ccccc2)CC1 (stereo not drawn)	70*	3	10	4	·	-29
Cc1ccc[n+](CC(=O)Nc2nc3ccccc3s2)c1	64*	-8	-56	-9	0	81*
Cn1cccc1/C=N/NC(=O)c1sc2ccccc2c1Cl	51*	8	-80	-245	-3	·
Cc1ccnc(NS(=O)(=O)c2ccc(NC(=O)COc3ccccc3)cc2)n1	-2	-7	68*	16	-3	-5
CCOc1cccc(-c2nnc3n2N=C(c2cc(OC)ccc2OC)CS3)c1	-11	30	63*	27	7	-32
Cc1ccc(C(=O)Nc2cccc(-c3ccc(N4CCOCC4)nn3)c2)cc1C	-25	44	-73	-177	·	-59
C[C@@H]1ON(C)[C@H]2C[C@H]3c4[nH]c5ccc(-c6ccc7c(c6)OCO7)cc5c4CCN3C(=O)[C@@H]12	47	6	·	-20	·	16
O=C(c1cc(C2CC2)nc2ccccc12)N1N=C(C(F)F)CC1(O)C(F)F (stereo not drawn)	81*	-10	26	18	-2	-4
O=S(=O)(c1ccc(NC(=S)N2CCCCC2CO)cc1)N1CCOCC1 (stereo not drawn)	4	-1	·	7	·	-11
CC1(C)CC=CC(COC(=O)c2ccccc2C(=O)O)C1 (stereo not drawn)	96*	-5	·	-131	·	-30
COCCNC(=O)C1(C)CCCN(C(=O)c2ccccc2F)C1 (stereo not drawn)	-5	-5	·	9	·	-1
CC(C)COC(=O)N(C)C[C@H]1OCc2cnnn2CCCC(=O)N([C@H](C)CO)C[C@@H]1C	15	13	·	6	·	-13
Cc1ccc(C(=O)Nc2cccc([N+](=O)[O-])c2)cc1S(=O)(=O)Nc1ccc(C(=O)O)cc1	1	-5	-2	12	-1	9
CC(C)COc1ccc(C(=O)Nc2sc3c(c2C(=O)O)CC(C)(C)OC3)cc1	25	7	63*	4	1	28
CCc1nc2ccc(C(=O)Nc3cccc(OCC(=O)N(C)C)c3)cn2c1N(CC)CCOC	-5	-8	·	-3	·	-3
CCN=c1scc(-c2cccs2)n1/N=C/c1cc(OC)ccc1O	62*	49	·	-258	-3	34
CC(C)C(C)NC(=O)COc1ccc(Sc2ccc(OCC(=O)NC(C)C(C)C)cc2)cc1 (stereo not drawn)	66*	15	7	6	-3	28
SMILES	TWEAK Fn14 block	C8 TRAIL sens	aSyn 5UTR inh	HIF-2a block	HSP90 refold inh	TROY signal inh
CCOc1ccccc1-n1c(SCC(=O)Nc2ccc(CC)cc2)nc2n[nH]c(C)c2c1=N	·	·	84*	·	6	·
Cc1ccc(N/C=C(\C2OC(=O)c3ccccc32)[N+](=O)[O-])c(C)c1 (stereo not drawn)	44	-5	4	1	3	7
COC1=C(OC)C(=O)C(CCCCCCCCCCO)=C(C)C1=O	77*	-12	·	5	27*	50*
CCN(CC)CCn1c(-c2ccc(C)cc2)nc(=S)c2c1CC(C)(C)OC2	7	14	·	8	2	18
C=CC(=O)Nc1cccc(Oc2ccnc3[nH]ccc23)c1	29	14	·	-24	·	12
COc1ccc(C[C@@H]2OC3(C=CC(=O)C=C3)O[C@H]2Cc2ccc(OC)cc2)cc1	106*	93*	·	87*	·	85*
CC(=O)Nc1ccc(S(=O)(=O)Nc2ccc3c(c2)OCCO3)cc1Cl	24	-8	-12	25	2	22
NC(=O)c1ccc2nc(-c3ccccc3)c(-c3ccccc3)nc2c1	-12	-4	35	22	-1	18
CC(=O)Nc1ccc(SCC(=O)c2cc(C)n(-c3ccccc3F)c2C)cc1	87*	19	34	50*	1	66*
CC(C)(C)/C(O)=C(/C#N)c1nc2ccccc2[nH]1	25	-1	-9	-6	5	7
CC(O)CNCCCOc1ccccc1OCc1ccccc1 (stereo not drawn)	-9	-7	-16	10	17*	-24
CC(=O)Nc1ccc(C(=O)OCc2ccc(Cl)c(Cl)c2)cc1	94*	-6	-17	-93	-3	86*
O=C(N/N=C/c1cc(Cl)cc([N+](=O)[O-])c1O)NC12CC3CC(CC(C3)C1)C2	66*	3	-30	8	-2	43
CCOC(=O)C1(C)CCN1C(=O)c1ccc2ccccc2c1 (stereo not drawn)	-17	-8	·	-95	·	-11
Cc1ccc2nsnc2c1NC(=O)c1sc2ccccc2c1Cl	90*	11	30	0	-4	86*
CNC(=O)NC(=O)C(C)OC(=O)CCCc1nc2ccccc2s1 (stereo not drawn)	1	-7	-9	7	6	-39
C#CCN1[C@@H]2CCN(C2)c2cc(Br)ccc2S1(=O)=O	8	6	·	21	·	-9
O=C(O)c1ccc(N=Nc2c(O)[nH]c3ccc(Br)cc23)cc1	30	-10	-188	-293	18*	-26
CCCC(=O)N(Cc1cc(=O)[nH]c2ccccc12)c1cccc(C)c1	7	8	28	21	-2	13
O=[N+]([O-])c1ccc(COc2ccc(-c3[nH]ncc3-c3ccc(Cl)cc3)c(O)c2)cc1	51*	6	25	-25	-2	23
CC(=O)N1c2ccccc2Nc2ccccc21	7	-2	7	-2	2	1
Cc1ccc(S(=O)(=O)Cc2ccc(C(=O)NCCCN3CCN(C)CC3)o2)cc1	84*	0	-22	27	4	76*
COc1cc2c(O)c3c(c(-c4ccc5c(c4)OCO5)c2cc1OC)C(=O)OC3	-60	24	108*	-6	7	-12
O=C(Nc1ccc(Br)cc1F)c1ccc2nsnc2c1	2	4	-106	-232	-2	-35
COc1ccc(S(=O)(=O)N2CCC(C(=O)N[C@@H](C)C(=O)NCc3ccccn3)CC2)cc1	-3	-6	·	-3	·	-35

Assay outcomes from PubChem.
